Source: PubChem
Sampled rows, rich in hits. Any-hit rate of the full collection: about 8.1%.
MITF inhib – inhibitors of MITF, primary screen, MITF inhibitor project, cell-based, luminescence | TRPM1 promoter luciferase, 24 h | inhibition, % (no concentration beside the values) | hit rate 0.28% among 37,000 | AID 2240, 2010; in the data active means inhibition above about 85%;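 further: human melanocyte line stably carrying TRPM1 promoter luciferase reporter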
Hedgehog inh – Hedgehog pathway signaling inhibitors, primary screen, luminescence, Shh-LIGHT2 cells, Gli-luciferase; Shh-LIGHT2 Gli-luciferase reporter, 30 h; inhibition, % (test concentration not listed); hit rate 2.1% among 22,000;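 active means mean inhibition across valid replicates above about 65%, limit read from the data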;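 further: pathway switched on by Shh-conditioned medium diluted 1 in 25 in low serum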
PD-1 reversal – activators reversing PD-1 mediated T-cell inhibition, primary screen, luminescence, primary human CD4 T cells, PD-L1 beads; CellTiter-Glo 96 h; activation, % (concentration not given with the values); 29,000 tested, under 10 active; AID 2316, 2010; call rule not given here;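 further: 0% = median vehicle wells and 100% = positive control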
NOMO-1 viab – NOMO-1 AML cell viability reduction, primary screen, STK33 inhibitor project, CellTiter-Glo luminescence; NOMO-1 AML viability, 72 h; inhibition, % (test concentration not listed); hit rate 7.5% among 37,000; AID 2330, 2010; in the data active means inhibition above about 80%
Numbers without * were called inactive; ? = inconclusive; nt = not tested or not shown.

SMILES | MITF inhib | Hedgehog inh | PD-1 reversal | NOMO-1 viab
COc1ccc(CCCc2nnc(SCC(=O)Nc3cc(F)ccc3C)o2)cc1C | 4 | -21 | 1 | 2
C[C@H](CO)N1C[C@H](C)[C@H](CN(C)Cc2ccc(C(=O)Nc3ccccc3N)cc2)Oc2ccc(NC(=O)Nc3ccccc3)cc2C1=O | -35 | nt | 1 | ?
Cc1cc(NC(=O)CSc2nc3ccccc3[nH]2)ccc1Cl | -13 | nt | nt | 45
COc1ccc2cc1Oc1ccc(cc1)C[C@H]1c3cc(c(OC)cc3CCN1C)Oc1c(OC)c(OC)cc3c1[C@H](C2)N(C)CC3 | -61 | -26 | nt | 121*
COC(=O)COc1ccc(S(=O)(=O)NC2CCCCCC2)cc1 | -22 | nt | -6 | 119*
O=C(CCCN1C(=O)c2ccccc2C1=O)Nc1cccc(F)c1 | -2 | nt | 0 | 6
Cc1ccc([N+](=O)[O-])cc1N(CC(=O)Nc1ccccc1Cl)S(C)(=O)=O | -54 | nt | 2 | 28
C[C@H](CO)N1C[C@H](C)[C@@H](CN(C)Cc2ccc(Cl)c(Cl)c2)Oc2ccc(NC(=O)Nc3ccc(C(F)(F)F)cc3)cc2C1=O | -3 | -15 | nt | 65
C[C@H](CO)N1C[C@H](C)[C@H](CN(C)Cc2ccncc2)Oc2ccc(NC(=O)Nc3ccc(C(F)(F)F)cc3)cc2C1=O | 12 | 13 | 0 | 86*
COC(=O)c1ccccc1NC(=O)c1ccc(NC(=O)COc2ccccc2)cc1 | 23 | nt | 2 | 2
OC(Cc1cccnc1)(c1ccccc1)c1ccccc1 | 27 | 71* | -1 | 9
C[C@H](CO)N1C[C@H](C)[C@H](CN(C)Cc2ccc(-c3ccccc3)cc2)Oc2ccc(NC(=O)CCCCCC(=O)Nc3ccccc3N)cc2CC1=O | 45 | nt | -3 | 139*
COc1ccc(NC(=O)Nc2ccc3c(c2)C(=O)N([C@H](C)CO)C[C@@H](C)[C@@H](CN(C)Cc2ccc(-c4ccccc4)cc2)O3)cc1 | -2 | 31 | nt | 94*
C=C1C(=O)O[C@H]2C1CCC(=C)[C@@H]1C[C@H](OC(=O)C=C(C)C)C(=C)[C@@H]12 (stereo partly specified) | 12 | 7 | -5 | 96*
C[C@H](CO)N1C[C@H](C)[C@H](CN(C)Cc2ccc3c(c2)OCO3)Oc2ccc(NC(=O)CCCCCC(=O)Nc3ccccc3N)cc2C1=O | -5 | nt | 0 | 47
C[C@@H]1CN([C@H](C)CO)C(=O)Cc2cc(NS(=O)(=O)c3ccc(F)cc3)ccc2O[C@@H]1CN(C)CC1CCCCC1 | -2 | 4 | -3 | 14
COc1ccc(NC(=O)Nc2ccc3c(c2)C(=O)N([C@H](C)CO)C[C@H](C)[C@H](CN(C)Cc2ccc(C(=O)Nc4ccccc4N)cc2)O3)cc1 | -5 | nt | 2 | 39
C[C@@H]1CN([C@H](C)CO)C(=O)c2cccc(NC(=O)C3CCCCC3)c2O[C@H]1CN(C)Cc1ccc(Oc2ccccc2)cc1 | 31 | 17 | -2 | 52
Cc1coc(C)c1C(=O)CC1(O)C(=O)N(CCc2ccccc2)c2ccc(Cl)cc21 (stereo unspecified) | 44 | nt | nt | 88*
C[C@H]1CN([C@@H](C)CO)C(=O)c2cc(NS(=O)(=O)c3ccc(F)cc3)ccc2O[C@H]1CN(C)Cc1ccc(-c2ccccc2)cc1 | 10 | nt | -2 | 45
CCc1cc(C(=O)OC)c(NC(=O)c2cc(-c3cccnc3)nc3ccc(Br)cc23)s1 | 12 | nt | 1 | 89*
Cc1ccccc1NC(=O)CSc1nc(-c2ccc(Cl)cc2)cc(C(F)(F)F)n1 | 8 | nt | nt | 95*
CC(C)NC(=O)Nc1cccc2c1O[C@H](CN(C)C(=O)Nc1ccc(C(F)(F)F)cc1)[C@H](C)CN([C@@H](C)CO)C2=O | -1 | -12 | -1 | 34
CN1C(=O)C(O)(CC(=O)c2ccccn2)c2cc(Br)ccc21 (stereo unspecified) | -6 | nt | -2 | 117*
C[C@H]1CN([C@@H](C)CO)C(=O)Cc2cc(NC(=O)CCCCCC(=O)Nc3ccccc3N)ccc2O[C@H]1CN(C)CC1CCCCC1 | 21 | nt | -1 | 138*
C[C@H]1CN([C@@H](C)CO)C(=O)Cc2cc(NC(=O)Nc3ccc(F)cc3)ccc2O[C@H]1CN(C)S(=O)(=O)c1cn(C)cn1 | -5 | -7 | 2 | -13
CS/C(NCC1CC1)=C(/C#N)C(=O)c1ccc(Cl)cc1 | 46 | nt | -7 | 111*
COc1ccc(NC(=O)Nc2cccc3c2O[C@H](CN(C)Cc2ccc(C(=O)Nc4ccccc4N)cc2)[C@@H](C)CN([C@H](C)CO)C3=O)cc1 | -11 | nt | -4 | 128*
